# Screening results deposited in PubChem by National Center for Advancing Translational Sciences (NCATS).
# G9a block = qHTS Assay for Inhibitors of Histone Lysine Methyltransferase G9a | Histone-lysine N-methyltransferase EHMT2 (Homo sapiens), Q96KQ7 | G9a H3K9 monomethylation, AlphaScreen, 2 h | Potency, µM (top dose mostly 102 µM), for inactives: top-dose activity, negative = inhibition, usual class: inhibitors | 350,000 tested, 8.8% active | AID 504332, 2011; also: potency is read from the fitted curve at half-maximal effect; % is scaled to controls: 0 for no effect and ±100 for the full control effect; nearly all actives have a fitted effect of over 75% in size
# Target sequence (Q96KQ7 913-1193 limits assumed): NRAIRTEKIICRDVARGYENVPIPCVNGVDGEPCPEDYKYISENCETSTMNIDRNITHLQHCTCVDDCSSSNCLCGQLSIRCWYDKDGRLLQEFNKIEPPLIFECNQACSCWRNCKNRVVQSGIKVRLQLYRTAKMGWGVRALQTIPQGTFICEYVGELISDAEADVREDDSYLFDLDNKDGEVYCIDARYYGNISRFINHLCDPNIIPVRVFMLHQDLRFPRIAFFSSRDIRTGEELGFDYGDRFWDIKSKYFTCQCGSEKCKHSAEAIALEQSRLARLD
#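 Compounds were preincubated with 20 nM G9a for 15 min, after which biotinylated H3K9 peptide (500 nM) and SAM (20 uM) started a 2 h room-temperature reaction. Monomethylated product was quantified by antibody-based AlphaScreen chemiluminescence.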
# miR-21 act = qHTS Assay for Modulators of miRNAs and/orActivators of miR-21 | HeLa miR-21 FLuc reporter, luciferase, 48 h | Potency, µM (doses to about 38.3 µM), for the others: at the highest dose activity change, positive = activation, hits mostly activators | 340,000 tested, under 10 active;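 also: % of control where 0% means no effect; miR-21 action dims this reporter so a rising signal means less miR-21 action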
#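 HeLa cells stably expressing CMV-driven firefly luciferase with a downstream miR-21 binding sequence, endogenously expressing miR-21, were treated with titrations (up to about 40uM final) for 48 hours at 37 degree Celsius. Luciferase luminescence was read after lysis.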
# ALDH1A1 block = qHTS Assay for Inhibitors of Aldehyde Dehydrogenase 1 (ALDH1A1); Aldehyde dehydrogenase 1A1 (Homo sapiens), P00352; Purified ALDH1A1, NADH fluorescence, propionaldehyde substrate; Potency, µM (series often up to 75.3 µM), inactives show top-dose activity, negative = inhibition, most hits filed as inhibitors; 220,000 tested, 7.3% active; active = well fitted inhibition curve with a large enough effect, not every such curve was filed as active; inconclusive = small, poorly fitted or top-dose-only effect, or another doubt; inactive = no such curve, though single readings can be large or run the other way;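 also: potency is read from the fitted curve at half-maximal effect; plate controls were no enzyme wells and a reference inhibitor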
# LMNA splice mod = qHTS Assay for Modulators of Lamin A Splicing | HeLa LMNA splicing GFP/RFP minigene ratio, 48 h | Potency, µM (highest dose often 46.1 µM), inactives show at the top dose ratio change, negative = inhibition, most hits filed as inhibitors | 200,000 tested, 0.01% active; active = well fitted inhibition curve with a large enough effect in the signal ratio, with a control signal flat, not every such curve was filed as active; inconclusive = small, poorly fitted or top-dose-only effect, or effect the other way, or a change in a side signal; the % refers to the signal ratio; also: potency is read from the fitted curve at half-maximal effect; % is scaled to controls: 0 for no effect and ±100 for the full control effect
#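 S3 HeLa stable clones carrying a lamin A-EGFP splicing minigene plus DsRed2 were seeded at 600 cells/well in Opti-MEM with 2% FBS, pin-dosed and incubated 48 h at 37°C. Acumen cytometry (488 nm) gave the GFP/RFP total-intensity ratio.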
# KDM4E inh = qHTS Assay for Inhibitors of Human Jumonji Domain Containing 2E (JMJD2E); Lysine-specific demethylase 4E (Homo sapiens), B2RXH2; Potency, µM (series often up to 57.1 µM), without a hit: at the top dose activity change, negative = inhibition, usual class: inhibitors; 230,000 tested, 1.6% active; JMJD2E catalytic domain, FDH-coupled NADH fluorescence (FDH is formaldehyde dehydrogenase); AID 2147, 2009; active = well fitted inhibition curve with a large enough effect, not every such curve was filed as active; inconclusive = small, poorly fitted or top-dose-only effect, or another doubt; inactive = no such curve, though single readings can be large or run the other way;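 also: potency is read from the fitted curve at half-maximal effect; 0% = wells with enzyme and -100% = buffer wells without enzyme; nearly all actives have a fitted effect of over 50% in size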
# Target sequence (B2RXH2 1-337 limits assumed): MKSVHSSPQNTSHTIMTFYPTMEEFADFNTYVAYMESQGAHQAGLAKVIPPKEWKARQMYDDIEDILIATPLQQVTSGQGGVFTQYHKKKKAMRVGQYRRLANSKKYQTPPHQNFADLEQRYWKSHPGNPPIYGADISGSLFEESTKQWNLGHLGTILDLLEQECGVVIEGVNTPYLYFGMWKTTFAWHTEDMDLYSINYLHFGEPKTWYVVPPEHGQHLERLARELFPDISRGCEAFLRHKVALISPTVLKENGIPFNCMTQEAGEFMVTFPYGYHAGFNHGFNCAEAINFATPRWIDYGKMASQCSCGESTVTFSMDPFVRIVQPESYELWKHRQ
# Sfp PPTase inh = qHTS Assay for Inhibitors of Bacillus subtilis Sfp phosphopantetheinyl transferase (PPTase) | 4'-phosphopantetheinyl transferase ffp (Bacillus subtilis), Q9F4F7 | Biochemical Sfp PPTase activity, qHTS | Potency, µM, for the others: largest response in the series, negative = inhibition, hits mostly inhibitors | 310,000 tested, 3.5% active | AID 1490, 2009;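 also: the enzyme is Sfp with the accession as filed and its product quenches rhodamine fluorescence; potency is read from the fitted curve at half-maximal effect; 0% = enzyme reaction without inhibitor and -100% = no enzyme wells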
#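 Buffer: 50 mM Hepes-Na pH 7.6, 10 mM MgCl2, 0.01% Nonidet P-40, 0.01% BSA. Enzyme 15 nM, pre-exposed to compound 15 min; substrates then added and fluorescence change tracked over 30 min.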
# An asterisk follows results filed as active; ? = inconclusive; . = no result given; ! = repeats disagree; [ ] = remark or other dose. A selection: hits, their analogues and other compounds. The true share with any hit is near 13%. Unless noted, calls follow the shape of the dose curve; as a rule, active = well fitted curve in the direction sought with a large enough effect; inconclusive = small, poorly fitted or top-dose-only effect, or another doubt; inactive = no such curve, though single readings can be large; an effect the other way counts as inactive or inconclusive.
SMILES,G9a block,miR-21 act,ALDH1A1 block,LMNA splice mod,KDM4E inh,Sfp PPTase inh
CCCCC,17%[59 µM],.,-4%,?,.,6%
O=C1/C(=C/c2cc3c(cc2Cl)OCO3)N2CCC1CC2,-6%[59 µM],-9%,13µM*,-13%,-3%,8%
CCS(=O)CCSP(=O)(OC)OC (stereo unspecified),.,.,-13%,1%,-2%,-2%
CC(C)=CCCN1CCC(NC(=O)C(O)(c2ccccc2)C2CCCC2)CC1 (stereo unspecified),.,.,.,.,.,5%
Nc1ccc([As](=O)(O)O)cc1,-18%[59 µM],-8%,5%,-2%,13µM*,-2%
CCOP(=S)(OCC)Oc1cc(C)nc(N(CC)CC)n1,.,.,.,.,.,-20%
CCOc1ccc(NCc2cccn2-c2nnc(N3CCC(C(=O)NCC(C)c4ccccc4)CC3)s2)cc1 (stereo unspecified),?,30%,.,.,.,.
CCCn1c(C(C)C)n[nH]c1=S,35µM*,-1%,.,.,6%,0%
N[C@@]1(C(=O)O)CC[C@@H](C(=O)O)C1,30µM*!,.,-11%,?,-17%,.
CC(=O)OCC(N)C(=O)c1ccccc1 (stereo unspecified),?,.,-17%,.,.,-11%
Cn1c(=O)oc2cc(NC(=O)CCl)ccc21,-6%[12.7 µM],?,.,.,?,10%
Cc1ccc(-n2sc3ccccc3c2=O)cc1,1.1µM*,26%,10µM*,-19%,28µM*,1.3µM*
Cc1cc(NC(=O)CCl)no1,?,28%,13µM*,23%[46 µM],-4%,9%
Cn1c(=O)oc2cc(S(=O)(=O)NCc3cccnc3)ccc21,.,-10%,.,.,4%,79µM*
Nc1ccc(N)cc1,13µM*,.,-6%,?,.,-27%
COC1(C)CC(c2ccccc2)c2c(c3ccccc3oc2=O)O1 (stereo unspecified),.,.,.,.,.,-5%
O=C(NCc1ccc(Cl)cc1)C1CCCN(C(=O)c2cnn(-c3ccc(F)cc3)c2-n2cccc2)C1 (stereo unspecified),?,16%,.,.,.,.
CN[C@H](C)[C@H](O)c1ccccc1,1%[59 µM],1%,.,-6%[46 µM],-5%,8%
C#C[C@@]1(O)CC[C@@H]2[C@@H]3CCC4=CC(=O)CC[C@@]4(C)[C@H]3CC[C@]21C,15%[21.5 µM],.,-4%[20.9 µM],-5%,-2%[25.5 µM],-3%
O=C1NC(=O)C(=Cc2cc(Cl)ccc2OCc2ccc(C(=O)O)cc2)C(=O)N1,32µM*,-12%,3%,.,?,50µM*
COc1ccc(NC(=O)C2C3CCC(O3)C2C(=O)O)c(OC)c1 (stereo unspecified),10µM*,-19%,.,.,.,-1%
Oc1ccc(C[C@H]2NCCc3cc(O)c(O)cc32)cc1O,?,-1%,.,.,.,71µM*
COc1ccc2[nH]c(C)c(CCNCc3cn(C)c4ccccc34)c2c1,7.1µM*,.,.,.,.,.
C=CCN1C(=O)NC(=O)/C(=C/c2ccc(OC)c(CSc3ccccn3)c2)C1=O,11µM*,-10%,13µM*,1%,-23%,56µM*
COc1cc(OC)c(/C=C2/C(=O)Nc3ccccc32)c(OC)c1,-4%[59 µM],.,?,?,0%,.
SMILES,G9a block,miR-21 act,ALDH1A1 block,LMNA splice mod,KDM4E inh,Sfp PPTase inh
Cc1c([C@@H](C)C2NC[C@H](C)C[C@@H]2O)ccc2c1C[C@@H]1[C@H]2CC=C2C[C@@H](O)CC[C@@]21C (stereo partly specified),.,.,-2%[13.5 µM],.,.,.
Cn1c(=O)oc2cc(S(=O)(=O)Nc3cccc([N+](=O)[O-])c3)ccc21,2%,-33%,.,.,.,10%
CCOP(=O)(OCC)C(Nc1cccc(C(F)(F)F)c1)c1ccc(Br)cc1 (stereo unspecified),23%,0%,5%,?,8%,0%
O=C(Oc1ccccc1)N1CCC2(CC1)CCN(C(c1ccccc1)c1ccccc1)CC2,4%[12.7 µM],.,-2%,.,.,23%
C=C(Cl)CCl,.,.,20µM*,.,.,.
NNC(=O)c1nn(-c2ccccc2)cc1O,4%,-6%,?,-17%[46 µM],14%,11%
CCOC(=O)C1OC1(C)c1ccccc1 (stereo unspecified),.,.,-3%,.,.,.
CCCCCCCCCCCCCCCC(=O)OC(C)C,20%[59 µM],.,.,?,.,22%
O=C1NC(=O)N(c2ccccc2)C(=O)/C1=C/c1ccc2c(c1)Cc1ccccc1-2,6.3µM*,-23%,?,21%[9.22 µM],?,50µM*
Oc1ccc(CC2CC3CCN2CC3)cc1O (stereo unspecified),?,-2%,8%,0%,0%,-30%
C[N+]12CCC(CC1)C(=C(c1ccccc1)c1ccccc1)C2,3.5µM*,7%,2%,?,-2%,-10%
O=C1C2C3CCC(O3)C2C(=O)N1CCO (stereo unspecified),-1%[59 µM],3%,.,.,-4%,-7%
COC(=O)CCCc1[se]c2ccccc2c1I,85%[59 µM],.,32µM*,.,.,-28%
CCCC/C(C)=C/[C@@H](NP(=O)(c1ccccc1)c1ccccc1)c1ccccc1,32µM*,16%,4%,-12%,0%,-13%
COC(=O)NC/C=C\c1nc(CC/C=C\C(=O)O[C@H]2C[C@H]3CC(=O)O[C@@H](/C=C\CC(C)C)C[C@@H]4CC[C@H](C)[C@H](C[C@@H](OC)C[C@H](C2)O3)O4)co1,.,.,-2%[13.5 µM],.,.,6%
C=CCN1C(=O)NC(=O)/C(=C/c2ccc(OC)c(COc3ccc(NC(C)=O)cc3)c2)C1=O,.,25%,?,.,-25%,45µM*
Cc1ccc2c(c1)C1(CCN(CCc3nc(-c4ccccc4)oc3C)CC1)OC(=O)N2,.,.,.,.,.,-7%
O=C(CCN1CCCCC1)Nc1ccc(Cl)cc1C(=O)c1ccccc1,-11%[2.33 µM],-1%,.,.,.,7%
CCCN1C[C@H](C)N([C@H](c2ccc(C(=O)N(CC)CC)cc2)c2cccc(OC)c2)C[C@H]1C,7%[59 µM],.,3%,.,0%,13%
